The record followed here is PubChem BioAssay AID1486 (The Scripps Research Institute Molecular Screening Center, 2009).

Values joined by “and” are separate entries in the source; they are usually repeats but may differ in a detail not shown here. Equal values may be shown once. In all, about 220,000 compounds went through this assay and about 2,400 (1.1%) were called active. What follows is part of a selection rich in actives, with near analogues and random picks from the rest. A number with no mark means an inactive call.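 How the source made its calls: active means inhibition above a per-campaign cutoff, the mean inhibition of all tested compounds plus 3 SD (cut at about 27% in these data); inactive means the rest.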

The nature of this test: parental Ba/F3 cell viability inhibition, counter-screen for JAK2V617F inhibitor project, murine pro-B, CellTiter-Glo luminescence (AID 1486).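 Further: 0% = DMSO wells and 100% = JAK Inhibitor I control wells.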 The following applies: CellTiter-Glo ATP luminescence, at 5.6 µM, hits give high values. In general terms: The purpose of a counterscreen is to sort out artefacts and off-target activity.
What is called inhibition is the drop in the measured response relative to a control, in per cent. For the compound `CN1CCN(C(=O)CCc2nc(-c3ccc(Cl)cc3)no2)CC1`, the inhibition is 5.12%.
Then `CN(Cc1ccccc1)Cc1ccccc1F`, with 10.4%; and `COc1cccc(C(=O)Nc2ccc(N3CCCC3)cc2)c1`, with 45.8% (active); and `CS(=O)(=O)Nc1cccc(-c2cn3ccccc3n2)c1`, with 7.16%.
`COc1ccccc1/C=N\Nc1cc(C)nc(-n2nc(C)cc2C)n1`: the inhibition was 7.87%.
With `COc1ccc(OC)c(Nc2nc(-c3ccc(O)c(O)c3)cs2)c1` the figure was 7.93%; with `COc1cc(OC)cc(C(=O)NC2CCN(C(=O)N3c4ccccc4Sc4ccccc43)CC2)c1`, 6.78%.
Take `COc1ccc(Cn2c(=O)cc(C)[nH]c2=S)cc1`: the inhibition was 9.89%.
With `CCOc1ccc(-c2nc(N)ncc2-c2ccccc2OC)c(O)c1` the figure was -0.51%; with `O=S(=O)(NCc1ccco1)c1cnc(Cl)c(Cl)c1`, -2.02%.
As for `CCCCNc1nc2c(c(=O)n(C)c(=O)n2C)n1Cc1cccc(OC)c1`, the inhibition is 48.4% (active).
Then `Cc1ccc(CN2CCN(Cc3ccccc3-c3ccco3)CC2CCO)o1` (stereo not drawn), with 6.27%; and `COc1ccc(-c2cc(C(F)(F)F)nc(SCC(=O)Nc3ccc4c(c3)OCO4)n2)cc1OC`, with 6.51%; and `Cc1ccc(Nc2c3c(nc4ccccc24)CCC3)cc1`, with -1.93%.
As to `C[n+]1ccc(/C=C/c2c[nH]c3ccccc23)cc1`, the inhibition was 75.7% (active).
Consider `CCN(CC)c1ccc(/C=N/Nc2nc(C)cc(C)n2)c(O)c1`, for which the inhibition was 3.74%.
On to `Cn1c(=O)c2c(nc(NCCc3ccccc3)n2Cc2ccccc2)n(C)c1=O`, for which the inhibition was 6.77%.
Then `COc1ccccc1Nc1nc(N)nc(CN(C)C2CCCCC2)n1`, with 0.48%; and `COc1ccc(Nc2cc(C)nc(-n3nc(C)cc3C)n2)cc1`, with 78% (active); and `COC(=O)c1cccc(NS(C)(=O)=O)c1`, with -2.38%.
Then `CSC1=NCCN1C(=O)Cc1cccc2ccccc12`, with 2.66%; and `COc1ccc(Nc2cc(=O)n(-c3ccccc3)c3c2c(=O)n(C)c(=O)n3C)cc1`, with 4.99%.
As for `CC(NC(=O)c1cccc2ccccc12)c1ccc2c(c1)CCCC2` (stereo not drawn), the inhibition was 46.5% (active).
On to `CCOC(=O)c1c(-c2ccc(C)cc2)csc1/N=C(\C)C1=C(O)c2ccccc2C1=O`, for which the inhibition is -0.41%.
`CCOC(=O)CSC1=C(C#N)C(c2sccc2C)CC(=O)N1` (stereo not drawn): the inhibition is 81.7% (active).
For `COn1c(=O)c(=O)n(OC)c2ccccc21`, the inhibition is 3.35%.
Then `COc1ccc(Cl)cc1NC(=O)NC(C)C(C)(C)C` (stereo not drawn), with 2.98%; and `Cc1cc([N+](=O)[O-])ccc1NC(=O)c1ccc(NC(=O)C(C)C)cc1`, with 6.88%.
With `Cc1c(/C=N\NC(=O)c2cc3ccccc3o2)c2ccccc2n1C` the figure was 41.3% (active); with `Cc1cc(C)c2nc(-c3cccnc3)cc(C(=O)Nc3ccc(S(=O)(=O)Nc4onc(C)c4C)cc3)c2c1`, 8.53%.
Turning to `Cc1ccc(S(=O)(=O)N2CCCC2C(=O)OCc2nc3sc(C)c(C)c3c(=O)[nH]2)cc1` (stereo not drawn), the inhibition is 3.55%.
Then `Cc1c(C(=O)Nc2cccc(Cl)c2)cn2c(nc3ccccc32)c1C#N`, with 2.67%; and `Cc1ccc(/C=N/NC(=O)COc2ccccc2-c2ccccc2)cc1`, with 83.4% (active); and `COc1ccccc1NC1=NC2(CCCC2)N=C(N)N1`, with 10.5%.
Consider `COc1ccc(Nc2nc(-c3ccccc3)cs2)cc1`, for which the inhibition is 4.08%.
`CCn1c(SCC(=O)Nc2sc(C)c(C)c2C#N)nnc1C1CC1`: the inhibition is -1.4%.
With `Cc1csc(CN(C)C(=O)CC2C(=O)NCCN2CC(C)(C)C)n1` (stereo not drawn) the figure was 9.22%.
Regarding `COc1cc(/C=C2/C(=O)ON=C2C)ccc1OCc1ccccc1F`, the inhibition is 5.96%.
Then `O=c1oc(-c2ccccc2NS(=O)(=O)c2ccc(Cl)cc2)nc2ccccc12`, with 2.45%; and `COc1ccc(-n2nnnc2-c2nc3ccccc3s2)cc1`, with 2.01%; and `COc1ccc(CCNS(=O)(=O)c2ccc(C(=O)NCc3ccco3)cc2)cc1OC`, with 3.88%.
Consider `CCOC(=O)CN1C(=O)N[C@@H](c2ccc(Br)cc2)C(C(C)=O)=C1C`, for which the inhibition is 3.53%.
For the compound `Cc1cc(C)c2nc(SCC(=O)N(C)C3CCS(=O)(=O)C3)cc(C)c2c1` (stereo not drawn), the inhibition was 2.01%.
Then `CCCc1ccc(C(=O)[C@@H]2[C@@H](C(C)=O)N3c4ccc(F)cc4C=C[C@@H]3[C@@]23C(=O)Nc2ccccc23)cc1`, with -6.87%; and `CCOc1cccc(-c2nnc3sc(COc4ccc(OC)cc4)nn23)c1`, with 3.78%.
With `COc1ccc2nc(/N=C(\N)NC(=O)Nc3ccccc3)nc(C)c2c1` the figure was 31.6% (active); with `Cc1noc(C)c1COc1cccc(C(=O)Nc2cccnc2)c1`, 1%; with `Cc1ccc(C(=O)C[n+]2cc(-c3ccccc3)n3c2CCCCC3)cc1`, 70.7% (active) and 65.4% (active).
With `CC(C)OCCCNc1ncnc2c1[nH]c1ccc(F)cc12` the figure was 69.9% (active); with `O=C(COC(=O)CCc1nc2ccccc2c(=O)[nH]1)Nc1ccc(N2CCOCC2)cc1`, -2.42%; with `C/C(=N\NC(=O)c1cccnc1)c1ccc(-n2ccnc2)cc1`, -0.08%.
Regarding `NC1=NC2(CCCCC2)N(c2ccc(F)cc2F)C(N)=N1`, the inhibition is 5.17%.
Then `O=C(CSc1ccc(C(F)(F)F)cc1[N+](=O)[O-])NCCOc1ccccc1`, with 3.21%; and `CCOC(=O)N1CCN(C(=O)C2CCN(c3ncnc4c3sc3cccc(F)c34)CC2)CC1`, with 40.6% (active).
Regarding `Cc1cc(NC(=O)CN2C(=O)NC(C)(CCc3ccccc3)C2=O)no1` (stereo not drawn), the inhibition is -0.49%.
For the compound `O=C(c1cccnc1)N(c1cc2sc(=O)oc2c2ccccc12)S(=O)(=O)c1ccccc1`, the inhibition is 12.4%.
With `COc1ccc(C(=O)Nc2nc(-c3ccc(OC)cc3)c(-c3ccc([N+](=O)[O-])cc3)s2)cc1` the figure was 61.3% (active); with `CN(C)/C(CN1CCCCC1)=C1\N=C(c2ccccc2)OC1=O`, 7.38%.
With `COc1ccc(-n2cc(CNC3CCOCC3)c(-c3cccc(F)c3)n2)cc1` the figure was 5.7%; with `C/C(CC(=O)NC(C)c1ccccc1)=N\NC(N)=S` (stereo not drawn), -3.5%; with `CCCCCCn1c(CN2CCCCC2)nc2c1c(=O)n(C)c(=O)n2C`, 2.14%.
With `Cc1ccc(CC(=O)Nc2cccc(C#N)c2)cc1`, the inhibition was 6.45%.
Then `Cc1cc(C(=O)CSc2nc(N)cc(=O)[nH]2)c(C)n1CCc1ccc(Cl)cc1`, with 6.39%.
